Measurements published in PubChem BioAssay (NCI).
About 83,000 compounds went through this panel and 20% of them were active in at least one assay; those are over-represented in the sample as a whole.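 48-hour exposure, single concentration, 96-well plates; percent growth endpoint where 0 means no net growth. Active: below 10.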 Active and inactive are the calls of the source.

How the values were obtained:
Assay in all cases: NCI-60 one-dose screen, 48 h (100 = growth as untreated, 0 = no growth, -100 = all killed)
[1] = test system: HT29 colon; conditions: 10 µM unless noted
[2] = test system: SNB-75 CNS; conditions: 10 µM unless noted
[3] = test system: SNB-19 CNS; conditions: 10 µM unless noted
[4] = test system: U251 CNS; conditions: 10 µM unless noted
[5] = test system: PC-3 prostate; conditions: 10 µM unless noted
[6] = test system: SK-MEL-5 melanoma; conditions: 10 µM unless noted
[7] = test system: UACC-62 melanoma; conditions: 10 µM unless noted
[8] = test system: LOX IMVI melanoma; conditions: 10 µM unless noted
[9] = test system: SK-MEL-28 melanoma; conditions: 10 µM
[10] = test system: SK-MEL-2 melanoma; conditions: 10 µM unless noted

Measured: growth

COc1ccc(C2=C(c3cccc(OC)c3)C(=O)c3ccc(C)nc3C2=O)cc1
inactive: [1] 87.8% | [2] 23.6% | [3] 43.9% | [4] 37.6% | [5] 52.1% | [6] 34.6% | [7] 46.7% | [8] 30.6% | [9] 50.7% | [10] 42.8%

COc1ccc(C2C3=C(COC3=O)N(CCO)c3cc4c(cc32)CCC4)cc1OC (stereo unspecified)
active: [1] -3.07% | [2] -28%
inactive: [3] 27.8% | [4] 20% | [5] 23.4% | [6] 28% | [7] 36.7% | [8] 44%

O=c1oc2ccc(-c3ccc(F)cc3F)cc2c(=O)n1-c1ccc(Cl)c(C(F)(F)F)c1
active: [2] 6.37% | [4] 6.46% | [5] 5.88% | [6] -69.6% | [7] 0.294% | [10] -18.1%
inactive: [1] 53.1% | [3] 33.9% | [8] 32.1% | [9] 20.3%

NCCOc1ncccc1/C=C1\c2ccccc2-c2ccc([N+](=O)[O-])cc21
active: [1] -6.91% | [2] -81.1% | [3] -6.38% | [4] -75% | [5] 3.4% | [6] -97.5% | [7] -81.5% | [8] -91.1% | [9] -22% | [10] -21.2%

COc1cc(-c2c3c(cn2S(=O)(=O)c2ccccc2)-c2nc(N)sc2CC3)cc(OC)c1OC
active: [1] 9%
inactive: [2] 12.1% | [3] 29% | [4] 25.8% | [5] 41.8% | [6] 14.1% | [7] 51.1% | [8] 38.4% | [9] 68.6% | [10] 54.3%

O=C(Nc1ccc(Cl)cc1F)c1cc(F)ccc1O
active: [2] -12.4% | [4] -4.4% | [5] 3.1% | [6] -84.4% | [7] -7.35% | [8] 9.69% | [9] 7.52% | [10] -29.8%
inactive: [1] 10.3% | [3] 22.8%

CCCCN1CCN(c2ccc3nc(-c4ccc5nc(-c6ccc(OCC)cc6)[nH]c5c4)[nH]c3c2)CC1
inactive: [1] 21.4% | [2] 60% | [3] 85.3% | [4] 60.5% | [5] 56.7% | [6] 49.3% | [7] 59.9% | [9] 61.6% | [10] 86.6%
active: [8] -81%

CSc1nc2c(c(=O)n1C)N=C1c3ccccc3C(=O)C1C(c1ccccc1)N2 (stereo unspecified)
inactive: [1] 52.2% | [2] 50% | [3] 82.4% | [4] 74.5% | [5] 64.9% | [6] 69.2% | [7] 107% | [8] 74.5% | [9] 72.5% | [10] 66.2%

COc1ccc(Cn2c(Br)c3c(c2Br)-c2nc(NC(=O)c4ccc(OC)cc4)sc2CC3)cc1
inactive: [1] 84.8% | [2] 48.2% | [3] 80.1% | [4] 67.8% | [5] 71.5% | [6] 62.1% | [7] 63.5% | [8] 80.3% | [9] 81.8% | [10] 83.8%

O=c1oc2ccc(F)cc2c(=O)n1-c1ccc(I)cc1F
inactive: [1] 46.2% | [3] 15.6% | [8] 10.7% | [9] 12.3%
active: [2] -15.3% | [4] 0.481% | [5] -2.68% | [6] -84.1% | [7] -16.4% | [10] -19.7%

C1CCN(c2nc(N3CCCCC3)nc(N3CCOCC3)n2)CC1
inactive: [1] 88.2% | [2] 81% | [3] 96.1% | [4] 101% | [5] 104% | [6] 101% | [7] 93% | [8] 98.7%

Nc1ncnc(N)c1NC(=O)c1ccc(OCc2ccccc2)cc1
inactive: [1] 96.3% | [2] 110% | [3] 103% | [4] 102% | [5] 106% | [6] 102% | [7] 99% | [8] 110% | [9] 117% | [10] 93.1%

O=C1Nc2ccccc2/C1=C/c1cccs1
inactive: [1] 110% | [2] 103% | [3] 83.2% | [4] 83.2% | [5] 92.3% | [6] 85.9% | [7] 85.9% | [8] 93% | [9] 102% | [10] 110%

Cn1c(/C=C(\C#N)c2ccccc2)nc2c(N3CCOCC3)nc(Cl)nc21
inactive: [3] 56.9%
active: [1] -54.6% | [2] -94.9% | [4] 3.21% | [5] -62.3% | [6] -53.8% | [7] -86.1% | [8] -87.9% | [9] -78.6% | [10] -34.4%

COc1ccc(Nc2nc(N/N=C/c3ccc(O)cc3)nc(Nc3ccc([N+](=O)[O-])cc3)n2)cc1
inactive: [1] 105% | [2] 104% | [3] 101% | [4] 104% | [5] 108% | [6] 104% | [7] 110% | [8] 107% | [9] 104% | [10] 103%

CN(C)c1ccc(/C=C/c2ccnc3c(O)cccc23)cc1
inactive: [1] 98.6% | [2] 28.5% | [3] 26.4% | [4] 12% | [5] 32% | [8] 13.1% | [9] 29.1% | [10] 11.8%
active: [6] 8.23% | [7] -27.6%

Nc1ccc(-n2c(=O)oc3ccc(Cl)cc3c2=O)c(Cl)c1
active: [1] 3.86% | [2] -41.3% | [4] -8.77% | [5] 2.14% | [6] -83.9% | [7] -34.9% | [8] 0.455% | [9] -10.6% | [10] -31.6%
inactive: [3] 16.2%

O=C(NN1C(=O)CSC1c1ccc(Cl)cc1)c1[nH]c2ccc(F)cc2c1-c1ccccc1 (stereo unspecified)
inactive: [1] 19.2% | [2] 59.2% | [3] 64.2% | [4] 49.6% | [5] 42.7% | [6] 75% | [7] 48.7% | [8] 60.9% | [9] 101% | [10] 49.3%

O=C1OC(c2ccccc2)(c2ccccc2)c2ccsc21
inactive: [1] 102% | [2] 103% | [3] 102% | [4] 102% | [5] 101% | [6] 102% | [7] 94.1% | [8] 103% | [9] 112% | [10] 94%

CCOc1ccc2c(c1)CN(Cc1ccc(Cl)cc1)CO2
active: [2] -39.4%
inactive: [1] 57.3% | [3] 18.1% | [4] 25.4% | [5] 49.1% | [6] 74.1% | [7] 62.4% | [8] 35.2% | [9] 41.9% | [10] 50.4%

CCOc1cccc(/C=N\Nc2nc(=O)cc(C(=O)OC)s2)c1O
inactive: [1] 76.1% | [2] 77.8% | [3] 75.9% | [4] 57.6% | [5] 72.8% | [6] 79.8% | [7] 63% | [8] 61.7% | [9] 87.2% | [10] 99.6%

Cc1cc(Br)c(N)c(Br)c1
inactive: [1] 106% | [2] 84.3% | [3] 103% | [4] 96.4% | [5] 93% | [6] 102% | [7] 98.6% | [8] 93.6% | [9] 101% | [10] 110%

O=c1c(-c2nc3ccccc3[nH]2)cc2ccccc2n1Cc1cn(Cc2ccc(F)cc2)nn1
inactive: [3] 21.8% | [4] 14.2% | [5] 22% | [7] 17.2% | [8] 12.8% | [9] 45.1% | [10] 36%
active: [1] 2.52% | [2] -19.2% | [6] 6.69%

CCN1C(=O)N(CC)C2C1NC(=S)N2/N=C/C=C/c1ccccc1OC (stereo unspecified)
inactive: [2] 44.8% | [3] 26.5% | [4] 20.8% | [5] 25.2% | [7] 25.8% | [8] 21.1% | [9] 56.7% | [10] 32.6%
active: [1] 2.77% | [6] -40.7%

O=C(/C=C/c1ccc(F)cc1)c1ccc(Nc2nc(NCCO)nc(Nc3ccc(Cl)cc3)n2)cc1
inactive: [1] 22.4% | [2] 81.4% | [3] 93.4% | [4] 27% | [5] 68% | [6] 75.4% | [7] 74.5% | [8] 37.3% | [9] 86.9% | [10] 103%

Clc1ccc(COc2ccc(Nc3ncnc4onc(-c5ccccc5)c34)cc2)cc1
inactive: [1] 92.2% | [2] 67.8% | [3] 91.6% | [4] 94% | [5] 67% | [6] 83% | [7] 64.2% | [8] 86.7% | [9] 92.1% | [10] 101%

CN1C(=O)N(C)C2Nn3c(s/c(=C4\C(=O)N(CCc5ccccc5)c5ccccc54)c3=O)=NC21 (stereo unspecified)
inactive: [1] 38.4% | [2] 48.2% | [3] 85.7% | [4] 77.8% | [5] 44.4% | [6] 27.4% | [7] 44.7% | [8] 54.8% | [9] 76.4% | [10] 69.3%

COc1ccc(Cn2c(Br)c3c(c2-c2cc(OC)c(OC)c(OC)c2)CCc2sc(NC(C)=O)nc2-3)cc1
inactive: [1] 33.7% | [2] 25.3% | [3] 41% | [4] 39.2% | [5] 43.7% | [6] 16.6% | [7] 29.7% | [8] 33.3% | [9] 39.2% | [10] 55.6%
